# From PubChem BioAssay (NCATS)
# Results filed as inconclusive are left out. Activity calls are given as the source filed them. Unless noted, the call rests on the fitted dose curve; in most records, active means well fitted curve in the direction sought with a large enough effect; inconclusive means small, poorly fitted or top-dose-only effect, or another doubt; inactive means no such curve, though single readings can be large; an effect the other way counts as inactive or inconclusive.
# Key:
# [1] = AP1 Signaling Pathway (AID 357; active means well fitted curve in either direction with a large enough effect, not every such curve was filed as active;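 further: ME-180 reporter cells stimulated with EGF at its EC50 level; on the % scale 0 is the no-effect control and ±100 the full control effect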); details: ME-180 AP-1-bla reporter, EGF-induced, beta-lactamase ratio, 5 h; at 7.69 µM (top of the series) unless noted
# Outline: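 Titration-series screen for positive or negative modulators of EC50 EGF-induced signaling in ME-180 cells carrying an AP-1-driven beta-lactamase reporter. After 5 hours at 37 degrees Celsius, CCF4 460nm/530nm emission ratio gave %Activity; AC50 values derived.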
# [2] = target: Cytochrome P450 1A2 (Homo sapiens) (UniProt P05177); assay: p450-cyp1a2 (AID 410; calls by dose curve; further: potency means the concentration at half of the fitted maximal effect)
# Sequence of Cytochrome P450 1A2 (Homo sapiens) (P05177 whole entry, looked up): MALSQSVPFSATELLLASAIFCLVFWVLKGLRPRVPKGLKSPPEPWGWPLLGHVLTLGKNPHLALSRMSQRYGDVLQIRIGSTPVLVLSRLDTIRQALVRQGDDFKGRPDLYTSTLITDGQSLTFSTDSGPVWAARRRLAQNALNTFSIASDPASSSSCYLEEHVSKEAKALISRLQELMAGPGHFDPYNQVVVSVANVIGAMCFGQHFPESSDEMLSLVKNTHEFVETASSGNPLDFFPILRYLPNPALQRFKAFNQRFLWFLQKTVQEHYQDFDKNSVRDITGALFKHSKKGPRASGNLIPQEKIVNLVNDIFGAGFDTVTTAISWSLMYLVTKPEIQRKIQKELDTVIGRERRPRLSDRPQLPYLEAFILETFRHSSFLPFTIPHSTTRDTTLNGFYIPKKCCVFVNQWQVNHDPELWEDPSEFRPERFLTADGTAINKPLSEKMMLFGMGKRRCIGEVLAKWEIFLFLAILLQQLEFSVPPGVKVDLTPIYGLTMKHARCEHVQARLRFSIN
# Outline: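 Read-out is luminescence from luciferin produced by CYP1A2 demethylation of Luciferin-ME (100uM, at Km). Detection reagent stopped the 60 min NADPH-dependent reaction; signals were normalized to 57 uM furafylline.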
# [3] = NFAT Signaling Pathway (AID 444; active means well fitted curve in either direction with a large enough effect, not every such curve was filed as active;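 further: carbachol stimulus at about its EC50 of 1 µM final; on the % scale 0 is the no-effect control and ±100 the full control effect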); details: Jurkat NFAT-bla M1, carbachol, beta-lactamase ratio, 5 h; at 7.69 µM (top of the series) unless noted
# Outline: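 Read-out: CCF4 FRET ratio (460 nm/530 nm) after 1 h RT dye loading, used for %activity and AC50 from titration series. Cells: Jurkat NFAT-β-lactamase/M1 line, treated with compound plus 1 uM carbachol for 5 h, 37 °C.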
# [4] = target: Glucocorticoid receptor (Homo sapiens) (UniProt P04150); assay: GR-GFP Redistribution (AID 450;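 active means compounds whose dose series gives a full or clear partial fitted curve of increased nuclear translocation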; further: potency means the concentration at half of the fitted maximal effect); details: U2OS GR-GFP nuclear translocation, laser cytometry, 2 h
# Sequence of Glucocorticoid receptor (Homo sapiens) (P04150 whole entry, looked up, the tested form may be a part): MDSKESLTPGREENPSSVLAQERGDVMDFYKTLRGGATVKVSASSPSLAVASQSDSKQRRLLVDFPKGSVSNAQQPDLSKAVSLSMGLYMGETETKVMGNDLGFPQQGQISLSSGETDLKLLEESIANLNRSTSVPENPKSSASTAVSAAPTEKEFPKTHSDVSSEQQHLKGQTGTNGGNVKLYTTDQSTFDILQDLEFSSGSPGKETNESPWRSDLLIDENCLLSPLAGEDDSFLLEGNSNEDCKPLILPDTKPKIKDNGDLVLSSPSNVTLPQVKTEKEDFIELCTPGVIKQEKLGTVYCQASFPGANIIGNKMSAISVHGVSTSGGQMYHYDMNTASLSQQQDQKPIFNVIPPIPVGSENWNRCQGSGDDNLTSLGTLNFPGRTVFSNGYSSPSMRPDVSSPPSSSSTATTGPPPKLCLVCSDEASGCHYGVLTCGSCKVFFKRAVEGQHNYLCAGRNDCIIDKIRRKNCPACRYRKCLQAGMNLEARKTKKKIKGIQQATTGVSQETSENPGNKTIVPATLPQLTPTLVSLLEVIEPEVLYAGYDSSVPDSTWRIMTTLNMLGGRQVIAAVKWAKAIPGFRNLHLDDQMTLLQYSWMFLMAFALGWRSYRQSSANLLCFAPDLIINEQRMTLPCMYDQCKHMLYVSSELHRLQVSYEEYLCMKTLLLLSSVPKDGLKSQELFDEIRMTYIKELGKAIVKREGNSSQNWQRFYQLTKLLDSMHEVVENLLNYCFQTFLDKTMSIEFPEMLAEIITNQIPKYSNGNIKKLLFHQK
# [5] = target: Glucocorticoid receptor (Homo sapiens) (UniProt P04150); assay: GR-EFC Redistribution (AID 451; calls by dose curve; further: potency means the concentration at half of the fitted maximal effect); details: CHO-K1 GR-EFC translocation, beta-gal luminescence, 2 h
# Outline: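 Translocation of GR-ED fusion to nuclear EA restores b-gal, read by luminescence after 1 h room-temperature detection. Engineered CHO-K1 biosensor cells, 1,000/well, exposed 2 h at 37 C to titrations up to 46 uM final.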
# [6] = target: Mitogen-activated protein kinase 10 (Mus musculus) (UniProt Q61831); assay: JNK3 AlphaScreen Assay (AID 530; active means well fitted curve in either direction with a large enough effect, not every such curve was filed as active;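 further: kinase came from lysate of stimulated human HepG2 cells; signal reports phosphorylation of biotinylated GST-cJun 1-79 at Ser73 with 10 µM ATP; on the % scale 0 is the no-effect control and ±100 the full control effect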)
# Outline: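 Kinase buffer: 20 mM Tris-HCl pH 7.6, 10 mM MgCl2, 1 mM DTT, 0.1 mM Na3VO4, 0.01% Tween-20; ATP 10 uM. Substrate biotin-GST-cJun(1-79), enzyme from activated HepG2 lysates. Detection by Ser73 phospho-antibody AlphaScreen.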
# [7] = target: 3',5'-cyclic-AMP phosphodiesterase 4B (Homo sapiens) (UniProt Q07343); assay: qHTS Assay for Inhibitors of PDE-IV (AID 607; active means well fitted activation curve with a large enough effect in the main read-out, with a control signal flat, not every such curve was filed as active; further: % of control where 0% means no effect)
# Sequence of 3',5'-cyclic-AMP phosphodiesterase 4B (Homo sapiens) (Q07343 whole entry, looked up): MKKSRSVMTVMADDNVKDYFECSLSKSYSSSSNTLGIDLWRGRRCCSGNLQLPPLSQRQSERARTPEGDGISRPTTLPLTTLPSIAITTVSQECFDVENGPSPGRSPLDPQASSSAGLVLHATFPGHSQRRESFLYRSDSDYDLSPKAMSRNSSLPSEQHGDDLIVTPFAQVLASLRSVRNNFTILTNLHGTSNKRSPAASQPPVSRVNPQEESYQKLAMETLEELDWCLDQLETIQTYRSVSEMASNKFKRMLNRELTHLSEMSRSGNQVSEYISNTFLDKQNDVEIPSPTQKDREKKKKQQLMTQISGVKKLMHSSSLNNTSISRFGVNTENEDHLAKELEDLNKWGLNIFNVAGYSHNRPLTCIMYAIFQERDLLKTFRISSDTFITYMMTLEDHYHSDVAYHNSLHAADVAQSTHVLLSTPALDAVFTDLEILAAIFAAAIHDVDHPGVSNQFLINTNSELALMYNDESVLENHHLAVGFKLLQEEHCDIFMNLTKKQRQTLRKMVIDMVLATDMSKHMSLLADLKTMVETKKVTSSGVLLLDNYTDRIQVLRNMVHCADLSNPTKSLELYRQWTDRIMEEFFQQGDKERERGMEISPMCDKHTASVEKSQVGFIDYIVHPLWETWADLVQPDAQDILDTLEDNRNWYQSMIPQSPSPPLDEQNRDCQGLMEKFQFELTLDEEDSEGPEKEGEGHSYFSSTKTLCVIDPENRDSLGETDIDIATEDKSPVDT
# Outline: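 Cell-based read-out of cAMP via a modified cyclic nucleotide-gated channel and membrane potential dye (535/590 nm) in HEK293 cells expressing PDE4 endogenously. Compounds tested up to 22.9 uM final; 100 uM RO 20-1724 reference.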
# [8] = target: Cytochrome P450 3A4 (Homo sapiens) (UniProt P08684); assay: qHTS Assay for Activators of Cytochrome P450 3A4 (AID 885); further: nearly all actives have a fitted effect of over 65% in size
# Sequence of Cytochrome P450 3A4 (Homo sapiens) (P08684 whole entry, looked up): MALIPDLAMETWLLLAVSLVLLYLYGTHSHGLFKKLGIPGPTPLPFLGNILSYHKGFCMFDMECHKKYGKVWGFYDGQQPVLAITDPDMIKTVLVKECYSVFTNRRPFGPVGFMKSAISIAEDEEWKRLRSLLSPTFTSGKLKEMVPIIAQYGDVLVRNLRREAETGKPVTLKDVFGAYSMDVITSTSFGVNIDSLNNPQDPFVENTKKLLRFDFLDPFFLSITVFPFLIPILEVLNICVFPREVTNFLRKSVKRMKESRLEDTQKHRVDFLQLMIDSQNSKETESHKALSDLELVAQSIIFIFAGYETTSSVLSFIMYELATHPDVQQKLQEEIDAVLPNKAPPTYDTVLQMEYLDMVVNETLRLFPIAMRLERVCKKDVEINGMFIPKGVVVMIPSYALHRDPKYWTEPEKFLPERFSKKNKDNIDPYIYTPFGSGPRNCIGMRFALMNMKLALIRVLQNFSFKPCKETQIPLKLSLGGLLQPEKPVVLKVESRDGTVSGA
# Outline: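 Luminescent readout of luciferin formed from 25 uM Luciferin-PPXE (KM level) by 20 nM CYP3A4 in 200 mM KPO4, with 60 min NADPH-driven reaction at room temperature after 10 min compound exposure. Ketoconazole (57 uM) defined 100% inhibition.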
# [9] = qHTS Assay for Identification of Small Molecule Agonists for Hypoxia Response Element Signaling Pathway (AID 914; active means well fitted activation curve with a large enough effect in the signal ratio, with a control signal flat, not every such curve was filed as active; the % refers to the signal ratio; further: potency means the concentration at half of the fitted maximal effect; on activation: % of control where 0% means no effect); details: ME-180 HRE-bla reporter, beta-lactamase ratio, CoCl2, 17 h; activation: stronger effect = higher value
# Outline: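 Read-out: CCF4 FRET ratio of 460nm to 530nm emission (excitation 405nm) after 2.5 hours at room temperature, taken from HRE-bla ME-180 cells that had been exposed to compound and EC50 CoCl2 for 17 hours.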
# [10] = qHTS Assay for Lipid Storage Modulators (AID 1519; calls by dose curve); details: Drosophila S3 cells, BODIPY lipid droplet/cell ratio, laser cytometry, cells loaded with oleic acid; for activity change, negative = inhibition: at 57.5 µM (top of the series)
# Outline: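 Cells seeded at 5,000 per well were treated with compounds over a concentration series and loaded with oleic acid (400 uM, as added). Lipid droplet fluorescence (488 nm excitation, 500-530 nm channel) was read by laser-scanning cytometry and normalized to 20 uM Triacsin C.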
# [11] = Counterscreen qHTS for small molecule stabilizers of the endoplasmic reticulum resident proteome: GLuc-NoTag assay (AID 1508627);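 further: SH-SY5Y cells given compound then 100 nM thapsigargin to empty ER calcium; 0% = thapsigargin alone and -100% = DMSO vehicle control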
# Outline: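 Counterscreen line: SH-SY5Y-GLuc-NoTag cells, treated with compound 19 hr before a 4 hr, 100 nM thapsigargin calcium depletion. Secreted Gaussia luciferase in the medium was measured by luminescence after coelenterazine was added (0.07x final), with cells unlysed.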
# [12] = Confirmatory qHTS for small molecule stabilizers of the endoplasmic reticulum resident proteome: Secreted ER Calcium Modulated Protein (SERCaMP) assay (AID 1508628); further: nearly all actives have a fitted effect of over 40% in size; further: potency means the concentration at half of the fitted maximal effect
# Outline: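 GLuc-SERCaMP-expressing SH-SY5Y cells, pretreated 16 h with compound, are challenged with thapsigargin to empty ER calcium stores; after 4 h, coelenterazine is added directly to the medium and luminescence is imaged.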
# [13] = target: Lysosomal acid glucosylceramidase (Homo sapiens) (UniProt P04062); assay: Glucocerebrosidase-p2 (AID 348; in the data active means potency below about 10 µM; further: potency means the concentration at half of the fitted maximal effect); details: purified GBA, blue fluorogenic substrate, 40 min
# Sequence of Lysosomal acid glucosylceramidase (Homo sapiens) (P04062 whole entry, looked up): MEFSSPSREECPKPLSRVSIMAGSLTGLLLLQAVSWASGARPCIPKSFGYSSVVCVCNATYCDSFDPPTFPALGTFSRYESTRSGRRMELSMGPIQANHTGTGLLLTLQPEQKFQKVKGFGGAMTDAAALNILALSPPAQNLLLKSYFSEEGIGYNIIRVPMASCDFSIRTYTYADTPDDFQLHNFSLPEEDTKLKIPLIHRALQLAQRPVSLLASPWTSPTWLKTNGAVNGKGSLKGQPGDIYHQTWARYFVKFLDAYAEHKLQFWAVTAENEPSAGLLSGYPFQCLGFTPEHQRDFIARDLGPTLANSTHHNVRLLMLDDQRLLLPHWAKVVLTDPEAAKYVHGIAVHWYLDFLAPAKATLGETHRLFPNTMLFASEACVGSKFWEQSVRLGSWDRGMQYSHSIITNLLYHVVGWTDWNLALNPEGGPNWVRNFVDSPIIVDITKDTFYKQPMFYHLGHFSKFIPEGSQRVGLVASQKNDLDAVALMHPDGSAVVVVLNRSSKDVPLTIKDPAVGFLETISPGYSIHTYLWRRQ
# Outline: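 Normal human glucocerebrosidase (0.2 nM) with blue fluorogenic substrate (80 uM final) in citrate/phosphate pH 5.9 with 10mM sodium taurocholate, 0.01% tween-20; 40 min RT, NaOH/glycine stop; fluorescence Ex 365/Em 440; AC50 from a titration from 0.6 nM upwards.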
# [14] = Stat Signaling Pathway (AID 446; active means well fitted curve in either direction with a large enough effect, not every such curve was filed as active;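 further: ME-180 cervical cancer cells given 40 pM IL-6 alongside compound; SIE-controlled beta-lactamase reporter measured as 460/530 nm FRET emission ratio; on the % scale 0 is the no-effect control and ±100 the full control effect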); details: ME-180 (cervical carcinoma) SIE beta-lactamase reporter, IL-6 stimulated, 5 h; at 7.69 µM (top of the series) unless noted
# Outline: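 FRET read-out (405 nm excitation, 460/530 nm emission) of a beta-lactamase reporter under a STAT-inducible element in ME-180 cervical carcinoma cells. Cells with compound receive 40 pM IL-6 for 5 h. Values are normalised to AC90 stimulation and AC90 JAK-inhibitor controls.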
# [15] = Confirmation and Secondary Assay for Modulators of Hemoglobin Beta Chain Splicing at IVS2 654 locus (AID 910);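 further: HeLa cells stably carrying EGFP split by mutant beta-globin IVS2-654 intron; per-well total GFP intensity by laser scanning cytometry after 2-day treatment; % of control where 0% means no effect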
# Outline: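 Readout: per-well total peak green fluorescence (488 nm ex, 500–520 nm em) from objects 5–250 µm, reflecting correct splicing of an EGFP-654 reporter. Compounds were applied for 2 days at 37 °C to overnight-plated HeLa EGFP-654 cells; controls were DMSO and 500 nM IVS2-654 PNA.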
# [16] = target: Ubiquitin carboxyl-terminal hydrolase 1 (Homo sapiens) (UniProt O94782); assay: Inhibitors of USP1/UAF1: Pilot qHTS (AID 504865);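 further: rhodamine fluorescence freed from ubiquitin-rhodamine substrate followed over time; top concentration of the series differs between compounds; on the % scale 0 is the no-effect control and ±100 the full control effect; nearly all actives have a fitted effect of over 35% in size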
# Sequence of Ubiquitin carboxyl-terminal hydrolase 1 (Homo sapiens) (O94782 whole entry, looked up): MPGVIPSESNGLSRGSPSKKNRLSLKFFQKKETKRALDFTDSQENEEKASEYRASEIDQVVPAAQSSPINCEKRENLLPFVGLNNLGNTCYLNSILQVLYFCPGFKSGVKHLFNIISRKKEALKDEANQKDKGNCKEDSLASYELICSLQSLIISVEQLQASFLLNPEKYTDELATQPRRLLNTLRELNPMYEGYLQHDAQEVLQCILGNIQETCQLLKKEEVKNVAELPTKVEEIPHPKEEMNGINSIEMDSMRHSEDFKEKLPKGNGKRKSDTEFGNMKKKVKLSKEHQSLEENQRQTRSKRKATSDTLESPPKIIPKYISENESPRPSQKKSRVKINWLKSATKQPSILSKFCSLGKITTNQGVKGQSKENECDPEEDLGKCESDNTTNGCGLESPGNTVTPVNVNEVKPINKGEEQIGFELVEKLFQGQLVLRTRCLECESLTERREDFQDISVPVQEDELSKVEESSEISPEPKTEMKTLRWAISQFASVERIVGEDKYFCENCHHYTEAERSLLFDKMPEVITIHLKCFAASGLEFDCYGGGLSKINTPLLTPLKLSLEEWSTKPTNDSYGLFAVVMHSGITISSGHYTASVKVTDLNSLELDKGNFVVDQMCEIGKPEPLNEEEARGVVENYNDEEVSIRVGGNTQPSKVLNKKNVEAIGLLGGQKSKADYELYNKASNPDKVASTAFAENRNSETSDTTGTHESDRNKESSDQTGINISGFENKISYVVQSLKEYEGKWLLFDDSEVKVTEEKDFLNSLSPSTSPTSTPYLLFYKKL
# Outline: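 USP1/UAF1 complex (1nM) preincubated with compound 15 min at room temperature, then Ub-Rho substrate (150nM final) added. Fluorescence read kinetically at 480/540 nm, 6 reads every 60 seconds. Buffer: 50mM HEPES pH 7.8, 0.5mM EDTA, 0.1 mg/ml BSA, 1mM TCEP, 0.01% Tween-20.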
# [17] = Cell Viability qHTS for small molecule stabilizers of the endoplasmic reticulum resident proteome (AID 1508629); details: cell viability counter-screen, 100 nM thapsigargin for final 4 h
# [18] = target: Dual specificity protein kinase CLK4 (Homo sapiens) (UniProt Q9HAZ1); assay: qHTS Assay for Inhibitors of CDC-like Kinase 4 (Kinase-Glo Assay) (AID 1770); further: on the % scale 0 is the no-effect control and ±100 the full control effect; nearly all actives have a fitted effect of over 65% in size
# Sequence of Dual specificity protein kinase CLK4 (Homo sapiens) (Q9HAZ1 whole entry, looked up): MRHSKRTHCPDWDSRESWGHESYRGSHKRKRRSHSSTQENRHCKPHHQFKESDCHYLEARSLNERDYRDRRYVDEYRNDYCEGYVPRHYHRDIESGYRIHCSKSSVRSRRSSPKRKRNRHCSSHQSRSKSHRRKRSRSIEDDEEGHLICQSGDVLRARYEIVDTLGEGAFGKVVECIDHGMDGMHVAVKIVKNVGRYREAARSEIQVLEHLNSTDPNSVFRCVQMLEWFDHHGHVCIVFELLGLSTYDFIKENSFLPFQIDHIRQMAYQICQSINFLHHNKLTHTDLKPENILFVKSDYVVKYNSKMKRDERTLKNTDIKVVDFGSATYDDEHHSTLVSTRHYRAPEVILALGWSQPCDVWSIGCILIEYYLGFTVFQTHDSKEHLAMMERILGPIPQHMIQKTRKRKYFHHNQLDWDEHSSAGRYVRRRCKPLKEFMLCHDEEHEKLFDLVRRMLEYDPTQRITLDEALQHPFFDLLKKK
# Outline: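 Recombinant human Clk4 (25 nM) phosphorylated RS repeat peptide (100 uM) with 1 uM ATP in Tris pH 7.5/MgCl2/EGTA/DTT/Triton buffer for 4.5 h at room temperature. Residual ATP was quantified by Kinase-Glo luciferase luminescence.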
# [19] = target: Dual specificity protein kinase CLK4 (Homo sapiens) (UniProt Q9HAZ1); assay: qHTS Assay for Inhibitors of CDC-like Kinase 4 (ADP-Glo Assay) (AID 1771); further: on the % scale 0 is the no-effect control and ±100 the full control effect; nearly all actives have a fitted effect of over 70% in size
# Outline: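 In this ADP-Glo format, 1 uM ATP and 100 uM RS peptide served as substrates for 25 nM Clk4 in Mg2+/EGTA/DTT/Triton buffer; reactions ran 1 hr at room temperature before luminescent ADP quantification.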
# [20] = target: Dual specificity protein kinase CLK4 (Homo sapiens) (UniProt Q9HAZ1); assay: qHTS Assay for Inhibitors of CDC-like Kinase 4 (ADP-FP Assay) (AID 1795); further: on the % scale 0 is the no-effect control and ±100 the full control effect; nearly all actives have a fitted effect of over 60% in size
# Outline: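 Recombinant human Clk4 (6.25 nM) phosphorylated RS repeat peptide (100 uM) with 1 uM ATP in Tris pH 7.5/MgCl2/EGTA/DTT/Triton buffer for one hour. ADP was quantified by Transcreener competitive fluorescence polarization against an ADP calibration curve.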
# [21] = measured here: cell count channel max response
# [22] = measured here: lipid channel max response
compound,measurement,setting,value
O=c1c(-c2ccccc2)nc2cnc(N3CCNCC3)nc2n1C1CC1,"activity change, negative = inhibition",[1],27.1% (inactive)
same,Potency,[2],3.98 µM (active)
same,"activity change, negative = inhibition",[3],100% (inactive)
same,Potency,[4],> 9.22 µM (inactive)
same,Potency,[5],> 46 µM (inactive)
same,outcome,[6],inactive
same,Potency,[7],inactive
same,Potency,[8],inactive
same,Potency,[9],3.16 µM (active)
same,"activity change, negative = inhibition",[10],5.31% (inactive)
same,max response,[10]; [21],32.7%
same,max response,[10]; [22],42.5%
same,Potency,[11],inactive
same,Potency,[12],39.8 µM (active)
N#CCCn1c(=O)c(-c2ccc(Cl)cc2)nc2cnc(OCc3ccccc3)nc21,Potency,[13],> 11.4 µM (inactive)
same,Potency,[2],2 µM (active)
same,"activity, negative = inhibition",[14],1.91% (inactive)
same,Potency,[4],> 9.22 µM (inactive)
same,Potency,[5],> 46 µM (inactive)
same,outcome,[6],inactive
same,"activity change, negative = inhibition",[10],5.27% (inactive)
same,max response,[10]; [21],8.68%
same,max response,[10]; [22],16.3%
same,Potency,[11],inactive
same,Potency,[12],inactive
CN1CCN(c2ncc3nc(-c4cc(F)cc(F)c4)c(=O)n(-c4ccccc4)c3n2)CC1,Potency,[13],> 11.4 µM (inactive)
same,Potency,[4],> 9.22 µM (inactive)
same,Potency,[5],> 46 µM (inactive)
same,outcome,[6],inactive
same,"activity change, negative = inhibition",[10],2.22% (inactive)
same,max response,[10]; [21],13.7%
same,max response,[10]; [22],14.9%
same,Potency,[11],inactive
same,Potency,[12],inactive
Clc1ccccc1-c1nc(N2CCNCC2)c2ccccc2n1,Potency,[13],> 11.4 µM (inactive)
same,"activity change, negative = inhibition",[1],-2.1% (inactive)
same,Potency,[2],2.51 µM (active)
same,"activity change, negative = inhibition",[3],-0.528% (inactive)
same,"activity, negative = inhibition",[14],9.64% (inactive)
same,Potency,[4],> 46 µM (inactive)
same,Potency,[5],> 46 µM (inactive)
same,outcome,[6],inactive
same,Potency,[7],inactive
same,Potency,[8],inactive
same,outcome,[15],inactive
same,activation,[9],16.5% (inactive)
same,"activity change, negative = inhibition",[10],3.77% (inactive)
same,max response,[10]; [21],7.62%
same,max response,[10]; [22],12%
same,Potency,[16],inactive
same,Potency,[11],inactive
same,Potency,[12],12.6 µM (active)
Cc1nc2cnc(N3CCN(C)CC3)nc2n(Cc2cccs2)c1=O,Potency,[13],> 11.4 µM (inactive)
same,"activity change, negative = inhibition",[1],6.23% (inactive)
same,Potency,[2],12.6 µM (active)
same,"activity change, negative = inhibition",[3],-2.27% (inactive)
same,"activity, negative = inhibition",[14],-2.61% (inactive)
same,Potency,[4],> 9.22 µM (inactive)
same,Potency,[5],> 46 µM (inactive)
same,outcome,[6],inactive
same,Potency,[7],inactive
same,Potency,[8],inactive
same,"activity change, negative = inhibition",[10],5.56% (inactive)
same,max response,[10]; [21],14%
same,max response,[10]; [22],22.2%
same,Potency,[11],inactive
same,Potency,[12],39.8 µM (active)
same,max response,[17],-5.25% (inactive)
COc1ccc(-n2c(=O)c(-c3cccc(C#N)c3)nc3cnc(N4CCNCC4)nc32)cc1,"activity change, negative = inhibition",[1],6.83% (inactive)
same,Potency,[2],15.8 µM (active)
same,"activity change, negative = inhibition",[3],5.29% (inactive)
same,"activity, negative = inhibition",[14],13.3% (inactive)
same,Potency,[5],> 46 µM (inactive)
same,outcome,[6],inactive
same,Potency,[7],inactive
same,"activity change, negative = inhibition",[10],9.59% (inactive)
same,max response,[10]; [21],24%
same,max response,[10]; [22],29.5%
same,Potency,[18],inactive
same,Potency,[19],inactive
same,Potency,[20],inactive
same,Potency,[16],inactive
same,Potency,[11],inactive
same,Potency,[12],25.1 µM (active)
